From PubChem
TDP1 block: qHTS Assay for Inhibitors of Tyrosyl-DNA Phosphodiesterase (TDP1) | recombinant TDP1, AlphaScreen DNA substrate cleavage | actives 0.28% (n = 350,000) | Potency, µM (top dose mostly 130 µM), actives largely listed as inhibitors | Tyrosyl-DNA phosphodiesterase 1 (Homo sapiens), Q9NUW8; also: nearly all actives have a fitted effect of over 40% in size
Target sequence (Q9NUW8 whole entry, looked up): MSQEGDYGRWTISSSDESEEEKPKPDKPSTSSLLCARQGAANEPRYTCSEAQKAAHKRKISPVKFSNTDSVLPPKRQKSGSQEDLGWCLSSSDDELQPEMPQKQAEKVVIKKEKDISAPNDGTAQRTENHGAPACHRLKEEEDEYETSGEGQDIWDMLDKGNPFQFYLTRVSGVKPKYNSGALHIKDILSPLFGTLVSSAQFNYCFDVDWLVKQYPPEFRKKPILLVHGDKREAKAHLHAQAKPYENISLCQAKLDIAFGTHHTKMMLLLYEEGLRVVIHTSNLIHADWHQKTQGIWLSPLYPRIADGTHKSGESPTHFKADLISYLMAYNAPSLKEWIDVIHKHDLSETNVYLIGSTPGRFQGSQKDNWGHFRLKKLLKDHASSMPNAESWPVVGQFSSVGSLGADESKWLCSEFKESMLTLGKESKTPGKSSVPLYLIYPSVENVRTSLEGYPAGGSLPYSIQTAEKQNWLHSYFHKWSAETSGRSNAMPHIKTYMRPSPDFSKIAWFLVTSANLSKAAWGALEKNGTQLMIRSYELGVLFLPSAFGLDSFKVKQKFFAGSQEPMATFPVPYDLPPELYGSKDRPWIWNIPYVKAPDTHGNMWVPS
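Tdp1 1 nM final; 15 min RT w/ cpd; substrate 15 nM, 5 min; beads 10 ug/ml, 10 min; AlphaScreen read. Neg ctrl: no enzyme.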
TGFb inhibitor: qHTS for Inhibitors of TGF-b; Potency, µM (doses to about 46.1 µM), actives largely listed as inhibitors; actives 1.2% (n = 410,000); HepG2 CAGA-GFP TGF-b/SMAD3 reporter, GFP fluorescence, 18 h; TGF-beta stimulated, 500 pg/mL final; AID 588855, 2011; also: nearly all actives have a fitted effect of over 65% in size
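TGF-beta reporter screen: HEPG2 CAGA-GFP, 1% FBS, 500 pg/mL TGF-beta final, 18 h; per-cell GFP summed per well; curves fitted and categorized by class.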
DT40 TDP1 no CPT: qHTS for Inhibitors of human tyrosyl-DNA phosphodiesterase 1 (TDP1): qHTS in cells in absence of CPT; actives 15% (n = 420,000); Potency, µM (top dose mostly 46.2 µM), most hits filed as inhibitors; AID 686978, 2013; DT40 Tdp1-/- hTDP1 cells, no CPT, ATP luminescence, 48 h; also: nearly all actives have a fitted effect of over 55% in size
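Camptothecin absent (DMSO only). Human TDP1-complemented DT40 knockout cells, 400 cells/well, 37 °C for minimum 48 hr; ATP measured via CellTiter-Glo, 30 min dark incubation, luminescence.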
HepG2 tox: qHTS for Inhibitors of TGF-b: Cytotox Counterscreen. Potency, µM (top dose mostly 46.1 µM), actives largely listed as cytotoxic. AID 588856, 2011. HepG2 CAGA-GFP viability, ATP luminescence, 18 h. actives 0.76% (n = 410,000)
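HepG2 CAGA-GFP cells (1000/well, DMEM with 1% FBS) received compound, then TGF-beta at 500 pg/mL final, and were incubated 18 hours at 37 degrees C. Viability was read by CellTiter-Glo luminescence. Media-only wells were set as complete cell-killing and DMSO as no toxicity.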
IL-1B inflam inh: qHTS for Inhibitors of Inflammasome Signaling: IL-1-beta AlphaLISA Primary Screen; actives 4.7% (n = 360,000); AID 743279, 2014; activity change, % at 57.5 µM; THP-1 LPS/ATP IL-1B secretion, AlphaLISA, 16 h; active compounds read low; in the data active = activity change below about -50%; inconclusive = mostly about -30% to -49%
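THP-1 cells pretreated 1 hr with compounds (up to 57.5 uM final), then stimulated with LPS (250 ng/mL final) plus ATP (1.25 mM final); secreted IL-1B measured by AlphaLISA after 16 hr, decreased signal indicating inhibition.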
DT40 TDP1 CPT: qHTS for Inhibitors of human tyrosyl-DNA phosphodiesterase 1 (TDP1): qHTS in cells in presence of CPT; chicken DT40 Tdp1-/-;hTDP1 cells + 20 nM CPT, ATP luminescence, 48 h; actives 12% (n = 420,000); Potency, µM (series often up to 46.2 µM), most hits filed as inhibitors; also: nearly all actives have a fitted effect of over 55% in size
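Cell growth measured by CellTiter-Glo luminescence after a minimum 48 h, 37 C compound exposure with 20 nM CPT in Tdp1-knockout DT40 cells stably expressing hTDP1, seeded 400/well; qHTS titration format.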
Numbers stand for hits; – = inactive; ? = inconclusive; · = not tested or not shown; [ ] = remark or other dose. Compounds with a hit are over-represented: about 19% of the library has one in this group of screens. Unless noted, calls follow the shape of the dose curve; as a rule, active = well fitted curve in the direction sought with a large enough effect; inconclusive = small, poorly fitted or top-dose-only effect, or another doubt; inactive = no such curve, though single readings can be large; an effect the other way counts as inactive or inconclusive.

SMILES	TDP1 block	TGFb inhibitor	DT40 TDP1 no CPT	HepG2 tox	IL-1B inflam inh	DT40 TDP1 CPT
O=C(CCc1nc(-c2cccs2)no1)Nc1ccccc1[N+](=O)[O-]	–	–	?	–	·	–
COc1ccc(-c2sc3ccccc3c2/C=C/c2ccncc2)cc1	–	?	16µM	–	–	?
Cc1cn(C2CC3OCC(NC(=O)C(Cc4ccccc4)NC(=O)OC(C)(C)C)C3O2)c(=O)[nH]c1=O (centres undefined)	–	–	·	–	·	·
CCOc1cc(OCC)c(C(=O)CCC(=O)O)cc1OCC	·	·	–	·	·	–
Cc1cc(-c2ccccc2)cc(=O)[nH]1	·	–	–	–	–	–
O=C(CCn1c(=O)c2ccccc2n(Cc2ccc(F)cc2Cl)c1=O)NCc1ccc2c(c1)OCO2	–	–	?	–	·	–
O=C(O)CSc1nc2ccccc2n1-c1ccccc1	–	–	–	–	-81	–
Cc1ccc(C(=S)N2CCCCCC2)cc1	–	–	23µM	–	–	16µM
CCC(=O)Nc1ccc(C(=O)COC(=O)c2nc3nccc(C)n3n2)cc1	16µM	–	–	–	–	–
CCCCNC(=O)c1nc(-c2cnccn2)oc1-c1ccc(Cl)cc1	·	·	?	·	–	?
CCCCN1C(Nc2ccccc2)=NC[C@@H]1Cc1ccccc1	–	–	?	–	–	23.1µM
CCOC(=O)N1C(=O)[C@](CC)(c2ccccc2)N1C(=O)OCC	·	?	?	–	-98	8.2µM
N[C@@H]1CCN(O)C1=O	–	·	–	·	·	–
O=C(NC1CCCCCCC1)c1cc(-c2ccccn2)nc2ccccc12	–	–	18µM	–	–	?
Cn1cccc1C(=O)N1CCC2(CCN(Cc3nccs3)CC2)CC1	·	·	–	·	·	–
COc1ccc(-c2cc(C(F)(F)F)nc(SCC(=O)N3CCCCC3C)n2)cc1OC (centres undefined)	–	–	?	–	·	?
CC(C)(C)c1ccc(C(=O)/C(C#N)=C/c2cccs2)cc1	–	–	–	–	–	–
O=c1cnc2cnc(Oc3cccc(Cl)c3)nc2n1C[C@H]1CCCO1	·	·	–	·	·	?
COc1ccc(-c2cc3nc(NCc4ccc(NC(C)=O)cc4)n(C)c(=O)c3s2)cc1OC	·	–	–	–	–	–
COc1cc(OC)cc(C(=O)Nc2ccc3nc4n(c(=O)c3c2)CCCC4)c1	·	–	?	–	–	–
COc1ccc(Cc2nc3ccc(C(=O)N(C)CCc4cnn(C)c4)cc3o2)cc1OC	–	–	8.2µM	–	–	?
CCOc1ccc(NC(=O)CSc2nc3c(c(=O)n2C)SC(C)C3)cc1 (centres undefined)	–	–	?	–	–	16µM
C=C1NN(Cc2ccccc2)C(=O)N1c1ccc(OCc2ccccc2)cc1	·	–	11.2µM	–	·	11.2µM
Cc1ncsc1CCOC(=O)c1ccc(N2CCOCC2)c([N+](=O)[O-])c1	–	–	–	–	–	–
Cc1ccc(NC(=S)N(CCN(C)C)C(C)c2ccco2)c(C)c1 (centres undefined)	–	–	?	–	–	?
